High-throughput results deposited in PubChem by National Center for Advancing Translational Sciences (NCATS).
JMJD2A Tudor inh: blocks the human JMJD2A Tudor domain | AlphaScreen JMJD2A-Tudor / H3K4me3 peptide binding | Potency, µM (top dose mostly 114 µM), hits mostly inhibitors | 390,000 tested, 4.4% active; note: nearly all actives have a fitted effect of over 50% in size
HP1b binding inh: blocks HP1-beta chromodomain binding to methylated histone tails | P83916 | AlphaScreen HP1-beta / biotin-H3K9me3 peptide binding | Potency, µM (highest dose often 114 µM), most hits filed as inhibitors | 390,000 tested, 0.56% active | AID 540317; note: nearly all actives have a fitted effect of over 70% in size
Target sequence (P83916 whole entry, looked up): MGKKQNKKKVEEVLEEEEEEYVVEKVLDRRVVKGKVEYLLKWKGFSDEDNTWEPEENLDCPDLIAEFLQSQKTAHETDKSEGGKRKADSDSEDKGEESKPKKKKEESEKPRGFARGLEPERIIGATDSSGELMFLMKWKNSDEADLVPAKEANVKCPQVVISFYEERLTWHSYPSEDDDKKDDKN
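AlphaScreen: HP1-beta (50 nM) preformed 30 min with biotin-H3(1-18)K9me3 peptide (50 nM) in PBS pH 7.4, 0.01% Tween-20. Compound added for 30 min at RT, then streptavidin donor/nickel chelate acceptor beads (10 ug/mL) for 30 min.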
12-LOX inh: blocks human arachidonate 12S-lipoxygenase. purified 12hLO, xylenol orange hydroperoxide absorbance. Potency, µM (doses to about 108 µM), hits mostly inhibitors. 580,000 tested, 1.1% active
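Hydroperoxide product was detected by ferrous iron/xylenol orange as the 573 to 405 nm absorbance ratio. Arachidonic acid at 40 uM (final) was turned over for 30 min at room temperature by 150 nM human 12hLO, pH 7.0 Hepes buffer, after 15 min compound preincubation.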
BAZ2B block: BAZ2B (human) inhibition. AlphaScreen BAZ2B-H3K14Ac peptide displacement. 360,000 tested, 4.4% active. AID 504333. Potency, µM (doses to about 114 µM), usual class: inhibitors; note: nearly all actives have a fitted effect of over 60% in size
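In this displacement format the biotinylated H3(5-23) peptide acetylated at Lys14 serves as ligand at 50 nM, with BAZ2B at 50 nM in PBS pH 7.4 containing 0.01% Tween-20. Donor and acceptor beads are 10 ug/mL final.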
Sfp PPTase inh: inhibitors of Bacillus subtilis Sfp phosphopantetheinyl transferase; Q9F4F7; Biochemical Sfp PPTase activity, qHTS; Potency, µM, hits mostly inhibitors; 310,000 tested, 3.5% active;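 note: the enzyme is Sfp with the accession as filed and its product quenches rhodamine fluorescence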
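Sfp 15 nM + cpd, 15 min RT; start w/ rhodamine-CoA 5 uM, BHQ-2-YbbR 12.5 uM (final); 50 mM Hepes pH 7.6, 10 mM MgCl2, 0.01% NP-40, 0.01% BSA; read 525/598 nm at 0 and 30 min.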
G9a inh: inhibitors of human histone lysine methyltransferase G9a; Potency, µM (highest dose often 102 µM), most hits filed as inhibitors; 350,000 tested, 8.8% active; Q96KQ7; AID 504332; G9a H3K9 monomethylation, AlphaScreen, 2 h; note: nearly all actives have a fitted effect of over 75% in size
Target sequence (Q96KQ7 913-1193 limits assumed): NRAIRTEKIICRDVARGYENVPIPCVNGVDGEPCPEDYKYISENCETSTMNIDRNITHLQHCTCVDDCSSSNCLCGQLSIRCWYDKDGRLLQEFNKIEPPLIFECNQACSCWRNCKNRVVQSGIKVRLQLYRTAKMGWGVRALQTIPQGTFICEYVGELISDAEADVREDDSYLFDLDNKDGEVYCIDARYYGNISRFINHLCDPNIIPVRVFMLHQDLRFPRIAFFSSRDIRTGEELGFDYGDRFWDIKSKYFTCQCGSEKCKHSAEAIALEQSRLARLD
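Quantitative HTS format: methyltransferase activity on a biotin-tagged H3K9 peptide is measured by AlphaScreen, using a rabbit anti-monomethyl-H3K9 antibody with streptavidin donor and anti-IgG acceptor beads. Final levels are 20 nM enzyme, 500 nM peptide, 20 uM SAM; 2 h RT.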
Hits are given with their value; ! = a repeat was not active; [ ] = dose if it differs, or a comment. Rows were chosen to be rich in hits. Some 8.7% of all compounds tested hit in one or more screens of this group. Calls come from the whole dose curve; as a rule, active = well fitted curve in the direction sought with a large enough effect; inconclusive = small, poorly fitted or top-dose-only effect, or another doubt; inactive = no such curve, though single readings can be large; an effect the other way counts as inactive or inconclusive.

For O=C(COc1ccc(F)cc1)NCc1nnc2ccc(-c3ccccc3)nn12 the results were 12-LOX inh inactive.
CCCCC(Sc1ccc2nnc(-c3ccccn3)n2n1)C(=O)O (stereo not drawn) was read as JMJD2A Tudor inh inconclusive and HP1b binding inh inactive.
`CC(C)N(CC#CCC(O)(c1ccccc1)c1ccccc1)CCO` gave JMJD2A Tudor inh inactive[11.4 µM], HP1b binding inh inactive, 12-LOX inh inconclusive, BAZ2B block 79µM, Sfp PPTase inh 45µM and G9a inh 13µM.
CCOc1ccc(-c2cc(OC(=O)c3ccccc3)c3c(C)oc(C)c3c(=O)c2)cc1 was read as JMJD2A Tudor inh inconclusive, HP1b binding inh inactive, 12-LOX inh inconclusive, BAZ2B block 35µM and G9a inh 11µM.
`O=C(O)C(c1c[nH]c2ccccc12)N1CCN(Cc2ccccn2)CC1` (stereo not drawn) gave 12-LOX inh inactive.
Screening COc1cccc(C(c2sc3nc(-c4ccco4)nn3c2O)N2CCC(C)CC2)c1 (stereo not drawn) returned JMJD2A Tudor inh inactive, HP1b binding inh inactive, 12-LOX inh inconclusive, BAZ2B block inconclusive and G9a inh 18µM.
For Cc1ccc(C(C)(c2ccc(N)cc2)c2ccc(N)cc2)cc1 the results were JMJD2A Tudor inh 50µM, HP1b binding inh inconclusive and 12-LOX inh inactive.
`COP(=O)(OC)c1nc(-c2ccco2)oc1NCc1ccccc1Cl` gave 12-LOX inh inactive.
`N#C/C(=C\c1ccc(N2CCOCC2)o1)C(=O)Nc1ccc(O)cc1` gave JMJD2A Tudor inh inactive, HP1b binding inh inactive, 12-LOX inh inactive, BAZ2B block inconclusive, Sfp PPTase inh inactive and G9a inh 39.8µM.
Screening CN1CCN(/N=C/c2c3ccccc3c(Cl)c3ccccc23)CC1 returned JMJD2A Tudor inh 40µM, HP1b binding inh inconclusive, 12-LOX inh inconclusive, BAZ2B block 20µM, Sfp PPTase inh inactive and G9a inh 35µM.
Screening O=C(Cc1ccccc1)NC1c2ccccc2-c2ccccc21 returned JMJD2A Tudor inh inactive, HP1b binding inh inactive, 12-LOX inh inactive, BAZ2B block inactive, Sfp PPTase inh 79.4µM and G9a inh inconclusive.
`CCOC(=O)C1CCCCN1Cc1cccc(OC)c1OC` (stereo not drawn) gave JMJD2A Tudor inh 5.6µM, HP1b binding inh inconclusive, 12-LOX inh inconclusive, BAZ2B block inconclusive, Sfp PPTase inh inconclusive and G9a inh 11µM.
Screening COc1cccc(/C=C2\SC(=S)N(C(Cc3ccccc3)C(=O)O)C2=O)c1 (stereo not drawn) returned JMJD2A Tudor inh inactive, HP1b binding inh inactive, 12-LOX inh 44.7µM, BAZ2B block inconclusive, Sfp PPTase inh inactive and G9a inh 44.7µM.
`CCN1CCc2c(sc(NC(=O)c3ccc(C(=O)c4ccccc4)cc3)c2C(N)=O)C1` gave JMJD2A Tudor inh inconclusive, HP1b binding inh inactive, 12-LOX inh inconclusive, BAZ2B block 39.8µM, Sfp PPTase inh inactive and G9a inh 70.8µM.
Screening Cn1ccnc1CN(C1CC1)S(=O)(=O)c1cc(Cl)ccc1Cl returned 12-LOX inh inactive.
`N#C/C(=C/c1ccc(OCc2ccc(C(=O)O)cc2)cc1)C(=O)Nc1ccccc1` gave JMJD2A Tudor inh 25µM, HP1b binding inh inactive, BAZ2B block 79µM, Sfp PPTase inh inactive and G9a inh 50µM.
For CC(C)(C)c1ccc2[nH]c(C(C)(C)C)c(C=O)c2c1 the results were 12-LOX inh inactive.
Screening COCCNC(=O)CSc1ccccc1C(=O)NC1CCSc2ccccc21 (stereo not drawn) returned JMJD2A Tudor inh inactive, HP1b binding inh inactive, 12-LOX inh inconclusive, BAZ2B block inactive, Sfp PPTase inh inactive and G9a inh 35µM.
COc1ccc(C(=O)Oc2ccc(Br)cc2C(=S)N2CCOCC2)cc1 was read as JMJD2A Tudor inh inactive, HP1b binding inh inactive, 12-LOX inh inactive, BAZ2B block inactive, Sfp PPTase inh inactive and G9a inh 56µM.
